# Screens (PubChem)
# A selection: hits, their analogues and other compounds. The true share with any hit is near 27%.
# CYP2C9 act = activators of human CYP2C9 | activation factor at 5 µM | P11712 | AID 1024 | recombinant CYP2C9, luciferin-H conversion, luminescence; hits give high values; factor 1 = untreated enzyme, 0 = blocked | 96,000 tested, 1.4% active;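 active means activation factor of 2 or more for CYP2C9 at a 5 µM dose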
# Target sequence (P11712 whole entry, looked up): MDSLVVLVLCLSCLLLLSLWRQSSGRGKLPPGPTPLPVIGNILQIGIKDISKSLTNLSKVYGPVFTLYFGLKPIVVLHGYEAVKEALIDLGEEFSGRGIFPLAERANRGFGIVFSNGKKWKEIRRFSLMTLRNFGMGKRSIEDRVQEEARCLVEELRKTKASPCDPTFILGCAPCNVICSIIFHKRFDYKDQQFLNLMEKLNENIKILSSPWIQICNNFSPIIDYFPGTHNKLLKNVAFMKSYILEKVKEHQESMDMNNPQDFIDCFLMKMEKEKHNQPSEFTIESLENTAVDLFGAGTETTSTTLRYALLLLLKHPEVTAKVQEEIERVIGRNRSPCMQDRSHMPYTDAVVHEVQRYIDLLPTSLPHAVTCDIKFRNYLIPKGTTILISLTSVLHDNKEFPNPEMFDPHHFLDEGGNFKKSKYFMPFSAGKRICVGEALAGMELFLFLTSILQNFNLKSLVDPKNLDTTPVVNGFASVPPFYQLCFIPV
# CYP2C19 inhib = inhibitors of human CYP2C19. 96,000 tested, 21% active. CYP2C19 Supersomes, luciferin-H EGE luminescence, 30 min. inhibition, % at 5 µM. P33261;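 active means CYP2C19 inhibition above a set limit at 5 µM in the primary screen, cut at about 50% in these data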
# CYP2C9 inh = inhibitors of human CYP2C9 | 96,000 tested, 20% active | inhibition, % at 5 µM | P11712 | CYP2C9 Supersomes, luciferin-H conversion, luminescence;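 active means blocking of liver enzyme CYP2C9 beyond about 50% at 5 µM, limit read from the data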
# CYP2C19 activ = increases human CYP2C19 enzyme activity. P33261. AID 1025. activation factor at 5 µM. recombinant CYP2C19, luciferin-H EGE luminescence; hits give high values; 0 = fully inhibited enzyme, 1 = untreated enzyme. 96,000 tested, under 10 active;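 active means activation factor of at least 2 at 5 µM in the primary screen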
# Cav32 inh = human Cav3.2 channel inhibition, primary screen. 100,000 tested, 4% active. AID 449739. O95180. Cav3.2-expressing cells, Fluo-4 calcium fluorescence FDSS; hits give low values. B-score at 10 µM;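 active means single-dose well whose peak fluorescence ratio is a statistical outlier from its plate by either plate-standardised score or position-corrected B-score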
# Hits are given with their value; – = inactive; · = not tested or not shown.
SMILES,CYP2C9 act,CYP2C19 inhib,CYP2C9 inh,CYP2C19 activ,Cav32 inh
O=C(c1ccc(CS(=O)(=O)c2ccc(Br)cc2)o1)N1CCOCC1,–,–,–,–,–
N#CCSc1nnc(Cc2cccs2)n1C1CCCCC1,–,–,–,–,–
Cc1cccc(C)c1N1C(=O)c2ccccc2C1=O,–,54,–,–,–
CN(C)S(=O)(=O)c1ccc(N2CCCC2)c(C(=O)Nc2ccc(N3CCOCC3)cc2)c1,–,–,–,–,–
Cc1cc(C)c(C#N)c(SCC(O)CS(=O)(=O)Cc2ccccc2)n1 (stereo not drawn),–,96.7,72.0,–,–
COc1cc(C)c(S(=O)(=O)n2ccc(C)n2)cc1C,–,83,–,–,–
CCN(CCCNS(=O)(=O)c1ccc2c(c1)oc(=O)n2C)c1cccc(C)c1,–,59,–,–,–
C=CCn1c(SCC(=O)NCc2cccs2)nnc1C1CCCCC1,–,–,–,–,–
CCn1c(=O)n(CC(=O)N(C)Cc2ccccc2)c(=O)c2ccccc21,–,65,–,–,–
Cc1cccc(Oc2ncc(-c3ccc(Cl)cc3)cn2)c1,–,–,–,–,·
COC(=O)[C@@H]1C[C@@]2(Br)c3ccccc3N(S(=O)(=O)c3ccccc3)[C@H]2N1C(=O)OC,·,·,·,·,–
O=S(=O)(NCc1cccs1)c1cccc2cccnc12,2.8,–,–,–,–
CC(Oc1ccccc1Cl)c1nnc(N)s1 (stereo not drawn),–,–,–,–,–
CCSc1nnc(NC(=O)C2CC=CCC2C(=O)O)s1 (stereo not drawn),–,–,79,–,–
CCCCN(C)C(=O)CSc1nc(NCc2ccc(OC)cc2)c2ccccc2n1,–,54,–,–,–
O=S(=O)(c1ccc(Cl)cc1)N1CCCC1c1nc2ccccc2s1 (stereo not drawn),–,–,–,–,-4.5
COc1ccc(C)cc1S(=O)(=O)N(CC(=O)Nc1cccc([N+](=O)[O-])c1)c1cc(C)cc(C)c1,–,–,92.8,–,–
O=c1[nH]c(NCCO)nc2ncn(Cc3ccccc3)c12,–,–,–,–,–
CN(C)c1cc[nH]c(=O)c1C#N,–,–,–,–,–
O=C(c1ccncc1)c1nccn1-c1ccccn1,–,75,81,–,–
Cc1cc(NC(=O)Nc2cccc(C(F)(F)F)c2)no1,–,–,–,–,–
O=C(Nc1cccc(-c2nc3ccccc3[nH]2)c1)c1cccc(NC(=O)c2ccco2)c1,–,54,70,–,–
Cc1c(/C(Cc2ccccc2)=N/O)c2ccccc2n1C,·,·,·,·,–
CCOC(=O)c1c(C)nn(Cc2ccccc2)c1N,–,–,–,–,–
Cc1cc(NC(=O)CSc2nc(-c3ccco3)cc(C(F)(F)F)n2)n(-c2ccccc2)n1,·,·,·,·,–
SMILES,CYP2C9 act,CYP2C19 inhib,CYP2C9 inh,CYP2C19 activ,Cav32 inh
c1ccc2c(c1)NC(c1ccncc1)n1c-2nc2ccccc21 (stereo not drawn),·,·,·,·,–
O=C(Nc1cccc2nsnc12)c1ccc(-c2ccc(Br)cc2)o1,–,–,–,–,·
Cc1cc2ccccc2n1CCNC(=O)COc1ccccc1,–,94,–,–,–
O=C(NCc1cccs1)C1CCCCC1,–,50.6,–,–,–
CCOC(=O)CSc1nc(C)c2ccc(C)cc2n1,·,·,·,·,–
N#Cc1nc(COc2ccccc2F)oc1N1CCCCCC1,–,–,–,–,-5.93
CC1CCCC(C)N1C(=O)CSc1nc2ccccc2s1 (stereo not drawn),–,86,61,–,–
O=C(CNCC1CCCCC1)Nc1ccccc1N1CCCCC1,–,73.9,–,–,-7.13
Cc1ccc(-n2c(Cc3cccn3C)nnc2SCC(=O)Nc2ccc3c(c2)OCO3)cc1,–,–,56.1,–,-3.91
CCOC(=O)c1c(C)oc(NC(=O)COc2ccc(Cl)cc2C)c1C#N,–,–,56.3,–,–
Cc1ccc(-c2nnc(Nc3ccc4c(c3)nc(C)n4C)c3ccccc23)cc1,–,–,–,–,–
CCOC(=O)COn1c(-c2cccc(Cl)c2)nc2ccc([N+](=O)[O-])cc21,–,–,–,–,–
CCCN(CCC)S(=O)(=O)c1ccc(C(=O)NCc2ccc3c(c2)OCO3)cc1,–,–,–,–,–
O=C(NCc1ccco1)c1cc(-c2ccccc2)nn1CC1CC(c2cccnc2)=NO1 (stereo not drawn),·,·,·,·,–
O=C1NC[C@@H](Cc2cccc3ccccc23)N(CC2(c3ccccc3)CC2)C1=O,·,·,·,·,–
Cc1csc(NC(=O)CCC(=O)N(CC(=O)NC2CCCC2)Cc2ccco2)n1,–,–,–,–,–
O=C(Nc1cccc(C(F)(F)F)c1)C1CCCN1S(=O)(=O)c1cccc2cccnc12 (stereo not drawn),–,–,–,–,–
CC1CCCC(NC(=O)COC(=O)CCC2CCCC2)C1C (stereo not drawn),–,–,63.5,–,–
COC(=O)C1=C(C(=O)c2ccc(C)cc2)C(c2ccc(O)c(OC)c2)n2nnnc2N1 (stereo not drawn),–,–,68.8,–,–
CCOC(=O)c1cc(C)n(S(=O)(=O)c2ccc(C)cc2)c1C,–,–,–,–,–
O=C1c2ccccc2C(=O)N1CNc1ccccc1,–,–,–,–,–
CCOC(=O)c1cc(C)n(Cc2cccc(OC)c2OC)c1C,–,–,–,–,–
CCOC(=O)c1cnc2ccc(C)cc2c1Sc1ccccc1,–,–,–,–,–
O=C1NC(c2ccco2)Nc2ccccc21 (stereo not drawn),–,–,–,–,–
Cc1cc(C)c(OCC(=O)Nc2ccc3c(c2)OCO3)cc1C,–,–,–,–,–
SMILES,CYP2C9 act,CYP2C19 inhib,CYP2C9 inh,CYP2C19 activ,Cav32 inh
CCCN1C(=O)c2ccc(C(=O)Nc3nccs3)cc2C1=O,–,–,–,–,–
CCOC(=O)c1cnn(CCOC(=O)C(C)(C)C)c1NC(=O)C(C)(C)C,–,–,–,–,–
Cc1ccc(Cl)cc1N1CCN(CC(=O)Nc2ccc3[nH]c(=O)[nH]c3c2)CC1,–,–,–,–,–
CN1CCN(C(=O)c2c(O)c3cccc4c3n(c2=O)CCC4)CC1,–,–,–,–,–
COc1ccc(-c2nnc(SCC(=O)c3ccc(C)o3)o2)cc1,·,·,·,·,–
N#Cc1c(NCCCO)nc(NCc2ccccc2)c2c1CCN(Cc1ccccc1)C2,–,–,99.9,–,–
Cc1oc2c(C)c(O)ccc2c(=O)c1-c1ccc2ccccc2n1,–,–,–,–,–
Cc1cc(C)c(S(=O)(=O)N2CCCCC2)c(C)c1-n1ncnn1,2.1,69,–,–,–
CN1CCN(C(=O)c2cc3ccccc3oc2=O)CC1,–,–,–,–,–
Nc1nc2ccc(Oc3ccccc3)cc2s1,–,68,71,–,–
